High-throughput results (PubChem BioAssay)
An excerpt weighted towards active compounds, which were near 14% of everything screened.
Pf growth 48h: Primary qHTS for delayed death inhibitors of the malarial parasite plastid, 48 hour incubation; P. falciparum luciferase growth in erythrocytes, 48 h; Potency, µM (doses to about 28.7 µM), inactives show at the highest dose activity change, negative = inhibition, hits mostly inhibitors; 310,000 compounds, 5.9% hits; also: potency is read from the fitted curve at half-maximal effect
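Erythrocytes infected with P. falciparum carrying an integrated firefly luciferase reporter (2% hematocrit, 0.1% parasitemia final) were exposed to compounds in RPMI 1640 with 0.5% Albumax at 37 C, 5% CO2. Growth inhibition was scored as reduced luminescence.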
Pf growth 96h: Primary qHTS for delayed death inhibitors of the malarial parasite plastid, 96 hour incubation; P. falciparum luciferase reporter growth, 96 h; Potency, µM (highest dose often 28.7 µM), without a hit: at the highest dose activity change, negative = inhibition, most hits filed as inhibitors; 320,000 compounds, 6.9% hits; AID 504834, 2011; also: potency is read from the fitted curve at half-maximal effect
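Two parasite generations (96 h, 37 C, 5% CO2) of compound exposure in infected erythrocytes (0.05% parasitemia, 2% hematocrit). Luciferase-reporter P. falciparum; decreased luminescence indicates inhibited growth, aimed at apicoplast-acting delayed death.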
Lassa entry inh: qHTS for Inhibitors of binding or entry into cells for Lassa Virus | Potency, µM (highest dose often 37.9 µM), for inactives: at the highest dose activity change, negative = inhibition, actives largely listed as inhibitors | Lassa virus pseudotype entry inhibition, cell reporter | 300,000 compounds, 1.2% hits | AID 540256, 2011; calls by dose curve; tested in HEK293 cells; also: potency is read from the fitted curve at half-maximal effect; nearly all actives have a fitted effect of over 50% in size
MARV entry inh: qHTS for inhibitors of binding or entry into cells for Marburg Virus; Marburg virus pseudotyped entry inhibition, cell reporter; Potency, µM (top dose mostly 37.8 µM), for the others: at the top dose activity change, negative = inhibition, hits mostly inhibitors; 300,000 compounds, 1.8% hits; calls by dose curve; tested in HEK293 cells; also: potency is read from the fitted curve at half-maximal effect
HCV inhibitor: qHTS Assay for Inhibitors of Hepatitis C Virus (HCV) | Huh7.5.1 HCVcc-Cre infection, luciferase reporter, 44 h | 340,000 compounds, 3.4% hits | AID 651820, 2012 | Potency, µM (doses to about 41.8 µM), without a hit: at the highest dose activity change, negative = inhibition, hits mostly inhibitors; also: potency is read from the fitted curve at half-maximal effect
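HCVcc-Cre virus at an moi near 0.5 was added right after compound to cells cultured 4 h from seeding (1,000 cells/well). Luciferase activity was determined 44 h later, 15 min after substrate addition at RT.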
HCMV inh: qHTS Assay for inhibitors of the human cytomegalovirus (HCMV). HFF cells, HCMV-luciferase reporter, 72 h; hits give low values. activity change, negative = inhibition, % at 57.5 µM. 410,000 compounds, 4.5% hits; in the data active = activity change below about -60%; inconclusive = no clear call, values can overlap the other calls; inactive = above about -39%
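Inhibition of viral replication was scored as loss of reporter luminescence in HFFs infected with HCMV-luciferase (MOI 1 PFU/cell) for 72 h; compounds tested at 2 doses, normalized to buffer and Salinomycin controls.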
* = called active by the depositor; ? = inconclusive; . = no result given; [ ] = remark or other dose. Unless noted, calls follow the shape of the dose curve; as a rule, active = well fitted inhibition curve with a large enough effect; inconclusive = small, poorly fitted or top-dose-only effect, or another doubt; inactive = no such curve, though single readings can be large or run the other way. % is scaled to controls: 0 for no effect and ±100 for the full control effect.

SMILES	Pf growth 48h	Pf growth 96h	Lassa entry inh	MARV entry inh	HCV inhibitor	HCMV inh
CCCCCCCCN1C(=O)[C@H](CC(=O)NCCCC)C[C@@]2(C(=O)OC)CC(C)(C)CC=C12	.	.	.	.	.	6
Cc1nc2c(o1)C(=O)c1ccccc1C2=Nc1ccccc1	.	.	11µM*	?	2.8µM*	-100*
COc1ccc(C(=O)NNC(=S)NC(=O)c2cccnc2)cc1	?	24%	-25%	?	3%	-89*
CC1CN2C(c3ccc(Cl)cc3)=CSC2=N1 (stereo not drawn)	179%	?	.	.	-19%	-18
CC(=O)[C@@H]1[C@@H](C(=O)c2ccccc2)[C@]2(C(=O)Nc3ccccc32)[C@H]2C=Cc3cc(F)ccc3N12	-14%	?	-3%	?	1%	15
O=[N+]([O-])c1ccc(-c2cn3ccccc3n2)cc1	.	.	.	.	8%	-65*
C=CCN1c2ccccc2[C@]23CCC(=O)N(CCc4ccccn4)C2=NC(C(=O)OC)=C(C(=O)OC)[C@H]13	.	.	.	4%[14.2 µM]	.	.
COc1ccc(NC(=O)Cn2cc(C(=O)c3ccco3)c3ccccc32)cc1	?	-6%	8%	0%	3.5µM*	-2
NC(=O)CSc1nc2ccccc2c(=O)n1CCc1ccccc1	11%	5.9µM*	12%[46.1 µM]	32%[46.1 µM]	-16%	4
Cc1ccc2cc(CN(C)C(=O)c3cccc(Cl)c3)c(=O)[nH]c2c1	.	.	-20%[46.1 µM]	18%[46.1 µM]	.	4
CCCCCSc1nc2c(c(=O)[nH]c(=O)n2C)n1C(C)C	?	12µM*	-6%	-2%	-1%	37
CCOC(=O)N1CCC(N2C(=O)c3ccccc3C2Nc2cc(Cl)c(OC)cc2OC)CC1 (stereo not drawn)	13µM*	?	-17%	-16%	-5%	9
Cc1cc(C)c(S(=O)(=O)Nc2ccccc2-c2ccccc2)c(C)c1	?	164%	?	?	?	-79*
CCOc1ccc(-c2cc(C(=O)NC(C)c3ccccc3)c3ccccc3n2)cc1 (stereo not drawn)	.	.	-2%[46.1 µM]	.	.	-11
Cc1cc(C)c2c(CN(Cc3ccccc3)Cc3ccccc3)cc(=O)oc2c1	.	.	22µM*	.	.	?
O=C(Nc1ccccc1N1CCCCC1)C1CCN(S(=O)(=O)c2cccc(C(F)(F)F)c2)CC1	8.3µM*	?	-17%[46.1 µM]	-28%	?	-39
N#Cc1ccc(C23CC4(C2)[C@H](CN(Cc2ccc(C(F)(F)F)cc2)[C@@H]4c2ccccc2)C3c2ccc(C(F)(F)F)cc2)cc1 (stereo partly drawn)	-20%	-18%	.	.	4%	?
CCN(C(=O)c1ccncc1)c1c(N)n(Cc2ccccc2)c(=O)[nH]c1=O	1%	3%	?	8%	31%	1
COc1ccc(/C=N/NC(=O)c2ccc(CSc3nc(C)cc(C)n3)cc2)cc1O	?	?	-3%	-23%	?	-66*
Nc1cc(-c2ccc(Br)cc2)[nH]n1	56%	1.9µM*	2%	8%	10%	?
O=C(Nc1ccccc1N1CCCC1)C1CCN(S(=O)(=O)c2cccc(C(F)(F)F)c2)CC1	12µM*	10µM*	-29%	?	?	-28
CC(C)CNS(=O)(=O)c1ccccc1C(=O)N1CCCCC1	0%	87%	6%	8%	15%	-22
Cc1ccc(NC(=O)c2cc3c(s2)CCCC3)cc1S(=O)(=O)Nc1ccccc1Cl	19%	-23%	11µM*	?	?	-82*
COc1ccc(Cn2c(C(=O)O)c(CNCc3ccc(SC)cc3)c3ccc(OC)cc32)cc1	.	.	?	.	.	-91*
COc1ccccc1CN(Cc1cc2cc(C)ccc2[nH]c1=O)Cc1nnnn1CC1CCCO1 (stereo not drawn)	7.4µM*	10µM*	-23%	?	-1%	-10
SMILES	Pf growth 48h	Pf growth 96h	Lassa entry inh	MARV entry inh	HCV inhibitor	HCMV inh
COc1ccc(/C=N/NC(=O)c2ccc(CSc3nc(C)cc(C)n3)cc2)c(OC)c1OC	-4%	?	14%	5%	?	?
Cc1ccccc1Nc1cc(C(=O)NCc2cccs2)c2ccccc2n1	.	.	-17%[46.1 µM]	-14%[46.1 µM]	.	-6
Cc1cc(C)c(/C=C/c2onc(C)c2S(=O)(=O)N2CCC(C(=O)NCc3ccco3)CC2)c(C)c1	.	.	-16%[46.1 µM]	.	.	-39
Cc1ccc(CNC(=O)CN2CCCN(Cc3ccc(F)cc3)S2(=O)=O)cc1	.	.	11µM*	.	.	0
Cc1cccc(NC(=O)c2cc3c([nH]c2=O)CC(c2ccccc2)CC3=O)c1 (stereo not drawn)	.	.	-2%[46.1 µM]	.	.	7
O=S(=O)(c1ccccc1Cl)N1CCC(O)(c2ccc3c(c2)OCO3)CC1	6%	2.9µM*	19%	18%	-4%	-11
Nc1cc([N+](=O)[O-])cc2oc(-c3ccccc3)cc12	129%	12%	.	.	10µM*	90
COc1ccc(NC(=O)CCS(=O)(=O)c2ccc3c(c2)n(C)c(=O)c(=O)n3C)cc1Cl	.	.	-2%[46.1 µM]	10%[46.1 µM]	.	16
COc1ccc(S(=O)(=O)N2CCOCC2)cc1NC(=O)CCCOc1ccccc1	.	.	9%	10%	-9%	8
CC1=CS/C(=C(/C#N)C(=O)NCc2ccco2)N1c1ccccc1	.	-17%	.	.	5%	?
CCN(CC)S(=O)(=O)c1cc([N+](=O)[O-])ccc1NNC(=O)Nc1ccc(Cl)c(Cl)c1	.	-98%	-8%	?	?	-93*
CSc1cccc(NC(=O)Cn2c(=O)n(Cc3ccccc3)c(=O)c3sc4ccccc4c32)c1	.	.	-9%[46.1 µM]	-12%[46.1 µM]	.	-11
COc1ccc(S(=O)(=O)N(C)CC(=O)N2CCN(C)CC2)cc1Cl	19%	0%	.	.	8%	-100*
O=C(Nc1nnc(Cc2ccccc2)s1)C1CCN(C(=O)c2ccco2)CC1	-10%	8%	3%	4%[46.1 µM]	-13%	4
CC1(C(=O)NCc2ccccc2)Cc2c(-c3ccc4c(c3)OCO4)ccnc2O1 (stereo not drawn)	.	.	.	.	.	-81*
